# MITF TRPM1 inh: MITF TRPM1 promoter inhibition in SK-MEL-5 cells. hit rate 0.83% among 330,000. AID 488899. SK-MEL-5 TRPM1 promoter luciferase, 24 h. inhibition, % at 12.5 µM;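 active = mean inhibition across replicates of 60% or more, whatever share of single replicates reaches that level; inconclusive = some that reach 60%, reason not given; inactive = mean inhibition across replicates below 60%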
# HIF-2a inh: blocks HIF-2a reporter activity; inhibition, % at 18.8 µM; AID 624352; hit rate 0.72% among 360,000; 786-0 RCC cells HIF-2a reporter, luciferase luminescence, overnight;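 active = inhibition of the luminescence signal of 40% or more relative to plate controls, in a single-dose primary screen at 18.75 µM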
# Shn3 inh set2: reduces Shn3 3'UTR luciferase signal in osteoblasts. Clone20 osteoblast Shn3 3'UTR firefly luciferase, 24 h. AID 588674. inhibition, % at 12.5 µM. hit rate 0.52% among 360,000;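 active = mean inhibition of at least 75% with every replicate also reaching 75%; inconclusive = mean inhibition at least 75% but some replicate below; inactive = mean inhibition below 75%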;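 also: 0% = median of neutral control wells and 100% = pilot-screen positive control compound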
# KKLEB tox: counter-screen for CF NF-kB inhibitors: cytotoxicity | KKLEB CF airway cells viability, ATPlite luminescence, overnight; active compounds read low; cells stimulated with P. aeruginosa culture filtrate | activity change (cytotoxicity), % at 5 µM | hit rate 0.36% among 360,000 | AID 602141;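 active = corrected activity change at or below -50% at 5 µM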
# CF NFkB inh: cystic fibrosis NF-kB activation inhibition. KKLEB NF-kB-GFP reporter, PAF-induced, GFP fluorescence overnight. inhibition, % at 5 µM. hit rate 0.86% among 360,000;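 active = at least 50% inhibition at 5 µM, scaled per plate between neutral and stimulator controls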;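 also: PAF is a Pseudomonas aeruginosa culture filtrate used as stimulus; plate controls were PAF-stimulated DMSO wells for no effect and unstimulated DMSO wells for full effect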
# Peg3 prom inh: Peg3 promoter activity inhibition | HeLa PEG-Prom luciferase reporter, luminescence, overnight | inhibition, % at 20 µM | hit rate 1.7% among 360,000 | AID 588405;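 active = inhibition of at least 50% at 20 µM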
# Numbers without * were called inactive; ? = inconclusive; / = not tested or not shown. An excerpt weighted towards active compounds, which were near 2.8% of everything screened.
SMILES,MITF TRPM1 inh,HIF-2a inh,Shn3 inh set2,KKLEB tox,CF NFkB inh,Peg3 prom inh
COc1ccc(/C=C2\SC(=S)N(CCC(=O)Nc3cccc(O)c3)C2=O)cc1OC,-3,19,-15,-13,24,-28
COC(=O)C1=C(C)N(Cc2ccccc2)C(=NCc2ccccc2)N[C@H]1c1ccccc1,83*,-2,12,-17,-16,92*
Fc1ccc(-[n+]2nc(Nc3ccccc3)sc2-c2c3ccccc3cc3ccccc23)cc1,42,-17,57,-30,46,53*
Cc1ccc(Cn2c(=N)n(CC(=O)c3ccc([N+](=O)[O-])cc3)c3ccccc32)cc1,98*,8,9,-61*,36,102*
Cc1cc(C(=O)N/N=C/c2ccc([N+](=O)[O-])o2)c(C)o1,83*,13,6,-5,-2,-11
CNc1ccc(Br)cc(C(=O)/C=C/c2ccc(OC)cc2)c1=O,-2,9,-26,-4,-11,-7
O=C(O)c1cccc(N/N=C/c2ccc(-c3ccccc3)cc2)c1,24,8,-7,12,16,-43
O=S1(=O)CC(N2CCN(c3ncccn3)CC2)CN1Cc1ccc(F)cc1 (configuration not stated),/,15,12,5,1,17
COc1ccc2oc(=O)c(C(=O)Nc3ccccc3O)cc2c1,-56,-223,-20,-9,-29,-197
CCN(CC)c1ccc(/C=C2\SC(=O)N(C(C)C)C2=O)o1,/,-18,97*,13,-19,89*
COc1ccc(C(C)(C)C)cc1NC(=O)COc1ccc(-c2nnco2)cc1,-21,20,26,-5,8,8
CCOc1ccc(S(=O)(=O)Nc2cc(SCC(=O)O)c(O)c3ccccc23)cc1,19,0,11,-40,91*,20
COc1cc(NC(=O)c2cccc3c(-c4cccnc4)coc23)cc(OC)c1OC,/,-24,?,-14,10,99*
COc1ccc(CN(C)c2ccc(S(=O)(=O)N3CCN(C)CC3)cc2[N+](=O)[O-])cc1OC,13,12,88*,-18,22,15
CCCCCCc1cc2cc(C(=O)Nc3cccc(OC)c3)c(=O)oc2cc1O,35,8,1,-63*,66*,30
COc1ccc(NC(=O)N2CCN(C(=O)C3CCCO3)CC2)cc1 (configuration not stated),-2,-2,-2,15,-28,-2
NC(COCc1ccccc1)c1csc(Nc2nccc(C(F)(F)F)n2)n1 (configuration not stated),/,2,10,-9,-3,-16
C=CC[n+]1c(/C=C2\C=Cc3cc(C)ccc3N2CC)ccc2ccccc21,78*,-20,93*,-11,27,35
CCn1c(=N)c(C(=O)NC)cc2c(=O)n3cccc(C)c3nc21,7,22,5,8,-43,25
O=C1C=C(Nc2ccccc2)C(=O)c2ccccc21,49,-164,-67,-8,60*,-189
O=C(Oc1cccc(OC(=O)c2ccco2)c1)c1ccco1,10,15,1,6,-9,1
CCCCn1c(N)c(N(CCOC)C(=O)c2cnc(C)cn2)c(=O)[nH]c1=O,-3,1,5,4,9,-20
CC1CCN(S(=O)(=O)c2nnc(NC(=O)c3cccc(Cl)c3)s2)CC1,/,-14,-3,-17,37,32
O=C(NC1CC(=O)N(c2cccc(F)c2)C1)N1CCN(C(=O)c2ccco2)CC1 (configuration not stated),-3,-3,0,11,-8,-26
Cc1cc2oc3cc(NCCC4CCCN4C)ccc3c(=O)c2cc1C (configuration not stated),9,-260,-181,-16,-17,83*
Cn1cc([N+](=O)[O-])c(C(=O)Nc2ccn(Cc3c(F)c(F)cc(F)c3F)n2)n1,13,-74,0,4,12,56*
N=c1c2c(n(Cc3cccc(Cl)c3)c3c1CCC3)CCCC2,50,-5,74,-14,21,54*
O=c1c2ccccc2sc2c(CO)ccc(NCCN3CCCCC3)c12,15,55*,-7,-2,-74,88*

# Compound activity (PubChem BioAssay)
